Consider 22 molecules from ChEMBL document CHEMBL4808148, “HDAC6 screening dataset using tau-based substrate in an enzymatic assay yields selective inhibitors and activators” (2021).

Among all 5,600 compounds or so, about 150 (2.7%) showed an effect of 50% or more. Many of the other results were omitted from the sample, so strong results are more common in it than they were.

In this assay the target is T1, Protein deacetylase HDAC6 (Homo sapiens) (UniProt Q9UBN7).
T1 sequence (whole entry): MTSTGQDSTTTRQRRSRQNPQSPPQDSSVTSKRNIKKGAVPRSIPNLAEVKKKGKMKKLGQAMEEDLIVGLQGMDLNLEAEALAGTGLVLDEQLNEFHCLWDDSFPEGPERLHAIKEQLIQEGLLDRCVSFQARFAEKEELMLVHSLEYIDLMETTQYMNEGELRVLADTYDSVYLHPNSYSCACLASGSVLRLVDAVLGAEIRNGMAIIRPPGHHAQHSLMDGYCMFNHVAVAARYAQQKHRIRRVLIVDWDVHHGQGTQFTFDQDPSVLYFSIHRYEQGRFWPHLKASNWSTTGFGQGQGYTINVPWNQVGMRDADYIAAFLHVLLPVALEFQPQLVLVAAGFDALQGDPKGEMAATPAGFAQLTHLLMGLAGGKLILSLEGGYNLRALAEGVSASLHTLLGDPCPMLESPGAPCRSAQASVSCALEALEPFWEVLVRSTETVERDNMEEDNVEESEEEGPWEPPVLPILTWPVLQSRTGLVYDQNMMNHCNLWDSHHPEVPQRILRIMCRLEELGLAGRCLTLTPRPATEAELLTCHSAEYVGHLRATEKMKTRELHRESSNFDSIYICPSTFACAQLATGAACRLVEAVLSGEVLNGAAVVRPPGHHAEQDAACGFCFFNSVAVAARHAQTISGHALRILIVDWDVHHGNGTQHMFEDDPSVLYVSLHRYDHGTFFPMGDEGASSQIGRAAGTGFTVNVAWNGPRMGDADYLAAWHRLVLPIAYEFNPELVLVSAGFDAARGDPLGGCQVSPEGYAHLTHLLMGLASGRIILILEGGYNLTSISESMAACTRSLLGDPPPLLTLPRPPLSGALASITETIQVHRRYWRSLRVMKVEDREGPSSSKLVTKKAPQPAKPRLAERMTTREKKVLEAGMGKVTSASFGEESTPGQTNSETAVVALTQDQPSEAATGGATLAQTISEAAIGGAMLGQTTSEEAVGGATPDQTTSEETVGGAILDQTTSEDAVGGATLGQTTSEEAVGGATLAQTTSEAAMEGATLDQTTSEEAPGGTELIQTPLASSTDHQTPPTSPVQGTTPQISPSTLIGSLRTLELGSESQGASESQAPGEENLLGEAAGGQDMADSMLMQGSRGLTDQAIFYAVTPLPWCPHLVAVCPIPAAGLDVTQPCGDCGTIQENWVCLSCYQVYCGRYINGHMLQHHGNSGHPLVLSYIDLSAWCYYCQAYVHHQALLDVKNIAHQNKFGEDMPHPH
As to conditions: at 10 µM.
As to `Cc1c(CN2CCN(C(=O)[C@H](C)O)CC2)sc2c(N3CCOCC3)nc(-c3cnc(N)nc3)nc12`, the inhibition is -2.64%.

On to `COc1c(C)cnc(Cn2cc(C#CCC(C)(C)O)c3c(Cl)nc(N)nc32)c1C`, for which the inhibition is 0.42%.

With `Nc1ccc(-c2nc3ccc(-c4nc5ccc(N)cc5[nH]4)cc3[nH]2)cc1`, the inhibition was found to be 0.97%.

Regarding `CC(C)(N)c1nc(-c2ccc(OC(F)(F)F)cc2)c[nH]1`, the inhibition is 3.83%.

In the case of `COC(=O)c1ccccc1NC(=O)c1ccc(F)cc1`, the inhibition was 0.65%.

For the molecule `CC(C)(C)C1CCc2c(sc(NC(=O)c3ccco3)c2C(=O)O)C1` (configuration not stated), the inhibition amounted to -1.94%.

As to `COc1cc2ncnc(Nc3cccc(Br)c3)c2cc1OC`, the inhibition is -6.11%.

As to `O=S(=O)(OC[C@H]1O[C@@](COS(=O)(=O)[O][Al]([OH])[OH])(O[C@H]2O[C@H](COS(=O)(=O)[O][Al]([OH])[OH])[C@@H](OS(=O)(=O)[O][Al]([OH])[OH])[C@H](OS(=O)(=O)[O][Al]([OH])[OH])[C@H]2OS(=O)(=O)[O][Al]([OH])[OH])[C@@H](OS(=O)(=O)[O][Al]([OH])[OH])[C@@H]1OS(=O)(=O)[O][Al]([OH])[OH])[O][Al]([OH])[OH]`, the inhibition was -5.96%.

As to `N=C1NC(=O)/C(=C/c2ccc(O)cc2)S1`, the inhibition stood at 14%.

For `COc1ccc(C[C@@H](C)[C@@H](C)Cc2ccc(OC)c(OC)c2)cc1OC`, the inhibition turned out to be -2.57%.

Turning to `CCOC(=O)c1ccc(N2NC(=O)/C(=C/c3ccc([N+](=O)[O-])o3)C2=O)cc1`, the inhibition is 3.77%.

As for `C#Cc1cccc(Nc2ncnc3cc(OC)c(OCCCCCCC(=O)NO)cc23)c1`, the inhibition was 94.6%.

Turning to `Cc1ccc(CCCO)c(NCc2ccc3nc(NCCCN4CCOCC4)n(Cc4nc(C)ccc4O)c3c2)c1`, the inhibition is -5.63%.

Consider `CC(C)Oc1ccc2c(=O)c(-c3ccccc3)coc2c1`, for which the inhibition was -8.43%.

For the molecule `N[C@@H]1c2cccnc2[C@H](OC(=O)N2CCC(n3c(=O)[nH]c4ncccc43)CC2)CC[C@H]1c1cccc(F)c1F`, the inhibition is -1.43%.

Take `c1ccc(N2CCN(Cc3nc4ccccc4[nH]3)CC2)nc1`: the inhibition was 1.74%.

With `CCC(C(=O)O)c1ccc(CC(C)C)cc1` (configuration not stated), the inhibition was 5.56%.

For the molecule `N#Cc1c[nH]c2c(C(=O)N3CCN(CCc4ccc(F)cc4)CC3)cccc12`, the inhibition amounted to 4.22%.

`CCOC(=O)c1cc2ccc(O)cc2oc1=O`: the inhibition amounted to 86.3%.

Take `O=C(CC(c1ccccc1)c1ccccc1)N1CCN(C(c2ccccc2)c2ccccc2)CC1`: the inhibition was -2.23%.

On to `C=CC(=O)O`, for which the inhibition is 0.87%.

In the case of `N[C@H](Cc1c[nH]cn1)C(=O)O`, the inhibition was 5.27%.
